Results: PubChem BioAssay AID1159580 (chemical genetic matrix, 2015)
Among all 5,500 compounds or so, about 2,000 (36%) were called active. Inconclusive results (about 18%) are left out. Cut-off read from the data, not from the text of the source: active = normalized growth mostly below about 0.91 (no sharp cut-off); inconclusive = no clear call, values can overlap the other calls; inactive = mostly above about 0.92. This is one part of the list.

Test: chemical genetic growth profiling, strain panel (AID 1159580);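 note: tested at 20 µM; growth read once vehicle control cultures reached saturation at 30 °C; 1 = growth at the plate median or of vehicle wells; lower values mean less growth of the strain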
Settings: S. cerevisiae deletion strains, growth OD

Measured: normalized growth

C[C@]12CC[C@@H]3c4ccc(O)cc4CC[C@H]3[C@@H]1CC[C@@H]2O
inactive: locus YAL013W, strain DEP1, active compounds read low 1 | locus YAL040C, strain CLN3, active compounds read low 1.01 | locus YCL061C, strain MRC1 (second series), active compounds read low 1.01 | locus YDR150W, strain NUM1, active compounds read low 1.01 | locus YDR363W, strain ESC2, active compounds read low 1.01 | locus YER002W, strain NOP16, active compounds read low 1.02 | locus YGR078C, strain PAC10, active compounds read low 0.999 | locus YJR075W, strain HOC1, active compounds read low 1.01 | locus YNL153C, strain GIM3, active compounds read low 0.948 | locus YNL175C, strain NOP13, active compounds read low 1.01 | locus YNL197C, strain WHI3, active compounds read low 1.03 | locus YNL224C, strain SQS1, active compounds read low 1.03 | locus YOR083W, strain WHI5 (second series), active compounds read low 0.899
